From PubChem BioAssay AID1159580 (chemical genetic matrix, 2015)
Hit rate of the full screen: of about 5,500 compounds, about 2,000 (36%) were called active. Inconclusive results (about 18%) are left out. Cut-off read from the data, not from the text of the source: active = normalized growth mostly below about 0.91 (no sharp cut-off); inconclusive = no clear call, values can overlap the other calls; inactive = mostly above about 0.92. This is one part of the list.

Test: chemical genetic growth profiling, strain panel (AID 1159580);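 note: tested at 20 µM; growth read once vehicle control cultures reached saturation at 30 °C; 1 = growth at the plate median or of vehicle wells; lower values mean less growth of the strain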
Details: growth OD

Measured: normalized growth

COc1cc([C@H]2Oc3cc([C@H]4Oc5cc(O)cc(O)c5C(=O)[C@@H]4O)ccc3O[C@@H]2CO)ccc1O
inactive: S. cerevisiae deletion strains, locus YJR075W, strain HOC1, active compounds read low 0.999 | S. cerevisiae deletion strains, locus YKL009W, strain mrt4, active compounds read low 0.984 | S. cerevisiae deletion strains, locus YKL068W, active compounds read low 0.981 | S. cerevisiae deletion strains, locus YKL085W, strain MDH1 (second series), active compounds read low 1.02 | S. cerevisiae deletion strains, locus YKL085W, strain MDH1, active compounds read low 1.02 | S. cerevisiae deletion strains, locus YKL160W, strain elf1, active compounds read low 1.01 | S. cerevisiae deletion strains, locus YKL190W, strain CNB1, active compounds read low 0.989 | S. cerevisiae deletion strains, locus YKR001C, strain vps1, active compounds read low 0.961 | S. cerevisiae deletion strains, locus YKR026C, strain gcn3, active compounds read low 1.01 | S. cerevisiae deletion strains, locus YKR091W, strain srl3, active compounds read low 1.01 | S. cerevisiae deletion strains, locus YLL001W, strain dnm1, active compounds read low 1.01 | S. cerevisiae deletion strains, locus YLL026W, active compounds read low 1.01 | S. cerevisiae deletion strains, locus YLL041C, strain sdh2, active compounds read low 1.01 | S. cerevisiae deletion strains, locus YLR027C, strain aat2, active compounds read low 1.02 | S. cerevisiae deletion strains, locus YLR039C, strain RIC1, active compounds read low 0.945 | S. cerevisiae deletion strains, locus YLR058C, strain SHM2, active compounds read low 0.998 | S. cerevisiae deletion strains, locus YLR102C, strain apc9, active compounds read low 0.979 | S. cerevisiae deletion strains, locus YLR113W, strain HOG1, active compounds read low 0.986 | S. cerevisiae deletion strains, locus YLR221C, strain rsa3, active compounds read low 0.988 | S. cerevisiae deletion strains, locus YLR258W, strain gsy2, active compounds read low 1 | S. cerevisiae deletion strains, locus YLR262C, strain YPT6 (second series), active compounds read low 1.03 | S. cerevisiae deletion strains, locus YLR262C, strain YPT6, active compounds read low 0.953 | S. cerevisiae deletion strains, locus YLR268W, strain sec22, active compounds read low 0.965 | S. cerevisiae deletion strains, locus YLR320W, strain mms22, active compounds read low 0.991 | S. cerevisiae deletion strains, locus YLR330W, strain CHS5, active compounds read low 1 | S. cerevisiae deletion strains, locus YLR342W, strain FKS1 (second series), active compounds read low 1.01 | S. cerevisiae deletion strains, locus YLR342W, strain FKS1, active compounds read low 1.01 | S. cerevisiae deletion strains, locus YLR357W, strain rsc2, active compounds read low 1.03 | S. cerevisiae deletion strains, locus YLR370C, strain arc18, active compounds read low 1 | S. cerevisiae deletion strains, locus YLR371W, strain rom2, active compounds read low 0.971 | S. cerevisiae deletion strains, locus YLR384C, strain iki3, active compounds read low 1.02 | S. cerevisiae deletion strains, locus YLR418C, strain cdc73, active compounds read low 0.978 | S. cerevisiae deletion strains, locus YML016C, strain PPZ1, active compounds read low 1.01 | S. cerevisiae deletion strains, locus YML032C, strain rad52, active compounds read low 0.945 | S. cerevisiae deletion strains, locus YML120C, strain ndi1, active compounds read low 1.01 | S. cerevisiae deletion strains, locus YML124C, strain tub3, active compounds read low 0.986 | S. cerevisiae deletion strains, locus YMR058W, strain fet3, active compounds read low 0.998 | S. cerevisiae deletion strains, locus YMR078C, strain ctf18, active compounds read low 0.979 | S. cerevisiae deletion strains, locus YMR125W, strain sto1, active compounds read low 1.03 | S. cerevisiae deletion strains, locus YMR129W, active compounds read low 1.01 | S. cerevisiae deletion strains, locus YMR205C, strain PFK2, active compounds read low 1.01 | S. cerevisiae deletion strains, locus YMR223W, strain ubp8, active compounds read low 0.958 | S. cerevisiae deletion strains, locus YMR231W, strain pep5, active compounds read low 1.01 | S. cerevisiae deletion strains, locus YMR263W, strain SAP30, active compounds read low 0.998 | S. cerevisiae deletion strains, locus YMR307W, strain GAS1, active compounds read low 0.905 | S. cerevisiae deletion strains, locus YNL067W, strain RPL9B, active compounds read low 0.994 | S. cerevisiae deletion strains, locus YNL071W, strain lat1, active compounds read low 0.995 | S. cerevisiae deletion strains, locus YNL128W, strain TEP1, active compounds read low 0.993 | S. cerevisiae deletion strains, locus YNL153C, strain GIM3, active compounds read low 1 | S. cerevisiae deletion strains, locus YNL183C, strain NPR1, active compounds read low 0.932 | S. cerevisiae deletion strains, locus YNL209W, strain ssb2, active compounds read low 1.01 | S. cerevisiae deletion strains, locus YNL233W, strain BNI4, active compounds read low 0.997 | S. cerevisiae deletion strains, locus YNL248C, strain rpa49, active compounds read low 1.01 | S. cerevisiae deletion strains, locus YNL250W, strain rad50, active compounds read low 0.975 | S. cerevisiae deletion strains, locus YNL271C, strain bni1, active compounds read low 0.969 | S. cerevisiae deletion strains, locus YNL298W, strain CLA4, active compounds read low 0.965 | S. cerevisiae deletion strains, locus YNL307C, strain MCK1, active compounds read low 0.969 | S. cerevisiae deletion strains, locus YNL322C, strain KRE1 (second series), active compounds read low 1.01 | S. cerevisiae deletion strains, locus YNL322C, strain KRE1, active compounds read low 0.993 | S. cerevisiae deletion strains, locus YNR049C, strain mso1, active compounds read low 1.01 | S. cerevisiae deletion strains, locus YNR052C, strain pop2, active compounds read low 0.979 | S. cerevisiae deletion strains, locus YOL006C, strain TOP1, active compounds read low 0.969 | S. cerevisiae deletion strains, locus YOL012C, strain htz1 0.746 | S. cerevisiae deletion strains, locus YOL147C, strain pex11, active compounds read low 0.973 | S. cerevisiae deletion strains, locus YOR001W, strain rrp6, active compounds read low 1.01 | S. cerevisiae deletion strains, locus YOR061W, strain CKA2, active compounds read low 1 | S. cerevisiae deletion strains, locus YOR069W, strain VPS5, active compounds read low 1.01 | S. cerevisiae deletion strains, locus YOR070C, strain gyp1, active compounds read low 1.01 | S. cerevisiae deletion strains, locus YOR080W, strain dia2, active compounds read low 1.02 | S. cerevisiae deletion strains, locus YOR083W, strain WHI5, active compounds read low 1.01 | S. cerevisiae deletion strains, locus YOR106W, strain vam3, active compounds read low 1.01 | S. cerevisiae deletion strains, locus YOR136W, strain idh2, active compounds read low 0.973 | S. cerevisiae deletion strains, locus YOR144C, strain elg1, active compounds read low 0.96 | S. cerevisiae deletion strains, locus YOR184W, strain ser1, active compounds read low 0.947 | S. cerevisiae deletion strains, locus YOR231W, strain MKK1, active compounds read low 1.02 | S. cerevisiae deletion strains, locus YOR265W, strain rbl2, active compounds read low 1.01 | S. cerevisiae deletion strains, locus YOR270C, strain vph1, active compounds read low 0.961 | S. cerevisiae deletion strains, locus YOR290C, strain snf2, active compounds read low 0.996 | S. cerevisiae deletion strains, locus YOR316C, strain cot1, active compounds read low 0.985 | S. cerevisiae deletion strains, locus YPL051W, strain arl3, active compounds read low 1 | S. cerevisiae deletion strains, locus YPL055C, strain LGE1, active compounds read low 0.995 | S. cerevisiae deletion strains, locus YPL078C, strain atp4, active compounds read low 1.02 | S. cerevisiae deletion strains, locus YPL106C, strain sse1, active compounds read low 0.994 | S. cerevisiae deletion strains, locus YPL240C, strain hsp82, active compounds read low 1.01 | S. cerevisiae deletion strains, locus YPL241C, strain CIN2, active compounds read low 0.975 | S. cerevisiae deletion strains, locus YPL256C, strain CLN2, active compounds read low 1.01 | S. cerevisiae deletion strains, locus YPR119W, strain clb2, active compounds read low 0.993 | S. cerevisiae deletion strains, locus YPR141C, strain kar3, active compounds read low 0.985 | S. cerevisiae deletion strains, locus YPR163C, strain tif3, active compounds read low 0.973 | S. cerevisiae deletion strains, locus YPR167C, strain met16, active compounds read low 0.996 | S. cerevisiae deletion strains, strain wtn01, active compounds read low 0.987 | S. cerevisiae strains, strain wild type, active compounds read low 1
